# Test results reported in the supplement of paper PMC11732987, “Enantioselective OTUD7B fragment discovery through chemoproteomics screening and high-throughput optimisation” (Communications Chemistry, 2025).
# Target: USP34 (UniProt Q70CQ2)
# Experiment: log2 ratio of Biotin-Ahx-Ub-VS probe labelling (fragment/DMSO); higher = less target engagement (more negative = stronger competition), active = hit call of the paper (q ≤ 0.05, log2 ratio ≤ -1)
# Details: compound concentration: 200 uM; treatment time: 3 h
# Procedure, shortened: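 Labelled DUBs from HEK293T lysate were NeutrAvidin-enriched, digested with LysC and trypsin, and run by diaPASEF LC-MS/MS. Before that, each 495 µg sample in Tris/CHAPS/IGEPAL buffer with protease inhibitors was treated in triplicate with fragment at 200 µM or vehicle for 3 h, then with Biotin-Ahx-Ub-VS at 0.5 µM final for 1 h. Values are average log2 ratios of fragment over vehicle by unpaired t-test, based on global-median-normalised Spectronaut label-free quantities from proteins with ≥2 unique peptides.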
# USP34, sequence (Q70CQ2 whole entry, the tested form may be a part): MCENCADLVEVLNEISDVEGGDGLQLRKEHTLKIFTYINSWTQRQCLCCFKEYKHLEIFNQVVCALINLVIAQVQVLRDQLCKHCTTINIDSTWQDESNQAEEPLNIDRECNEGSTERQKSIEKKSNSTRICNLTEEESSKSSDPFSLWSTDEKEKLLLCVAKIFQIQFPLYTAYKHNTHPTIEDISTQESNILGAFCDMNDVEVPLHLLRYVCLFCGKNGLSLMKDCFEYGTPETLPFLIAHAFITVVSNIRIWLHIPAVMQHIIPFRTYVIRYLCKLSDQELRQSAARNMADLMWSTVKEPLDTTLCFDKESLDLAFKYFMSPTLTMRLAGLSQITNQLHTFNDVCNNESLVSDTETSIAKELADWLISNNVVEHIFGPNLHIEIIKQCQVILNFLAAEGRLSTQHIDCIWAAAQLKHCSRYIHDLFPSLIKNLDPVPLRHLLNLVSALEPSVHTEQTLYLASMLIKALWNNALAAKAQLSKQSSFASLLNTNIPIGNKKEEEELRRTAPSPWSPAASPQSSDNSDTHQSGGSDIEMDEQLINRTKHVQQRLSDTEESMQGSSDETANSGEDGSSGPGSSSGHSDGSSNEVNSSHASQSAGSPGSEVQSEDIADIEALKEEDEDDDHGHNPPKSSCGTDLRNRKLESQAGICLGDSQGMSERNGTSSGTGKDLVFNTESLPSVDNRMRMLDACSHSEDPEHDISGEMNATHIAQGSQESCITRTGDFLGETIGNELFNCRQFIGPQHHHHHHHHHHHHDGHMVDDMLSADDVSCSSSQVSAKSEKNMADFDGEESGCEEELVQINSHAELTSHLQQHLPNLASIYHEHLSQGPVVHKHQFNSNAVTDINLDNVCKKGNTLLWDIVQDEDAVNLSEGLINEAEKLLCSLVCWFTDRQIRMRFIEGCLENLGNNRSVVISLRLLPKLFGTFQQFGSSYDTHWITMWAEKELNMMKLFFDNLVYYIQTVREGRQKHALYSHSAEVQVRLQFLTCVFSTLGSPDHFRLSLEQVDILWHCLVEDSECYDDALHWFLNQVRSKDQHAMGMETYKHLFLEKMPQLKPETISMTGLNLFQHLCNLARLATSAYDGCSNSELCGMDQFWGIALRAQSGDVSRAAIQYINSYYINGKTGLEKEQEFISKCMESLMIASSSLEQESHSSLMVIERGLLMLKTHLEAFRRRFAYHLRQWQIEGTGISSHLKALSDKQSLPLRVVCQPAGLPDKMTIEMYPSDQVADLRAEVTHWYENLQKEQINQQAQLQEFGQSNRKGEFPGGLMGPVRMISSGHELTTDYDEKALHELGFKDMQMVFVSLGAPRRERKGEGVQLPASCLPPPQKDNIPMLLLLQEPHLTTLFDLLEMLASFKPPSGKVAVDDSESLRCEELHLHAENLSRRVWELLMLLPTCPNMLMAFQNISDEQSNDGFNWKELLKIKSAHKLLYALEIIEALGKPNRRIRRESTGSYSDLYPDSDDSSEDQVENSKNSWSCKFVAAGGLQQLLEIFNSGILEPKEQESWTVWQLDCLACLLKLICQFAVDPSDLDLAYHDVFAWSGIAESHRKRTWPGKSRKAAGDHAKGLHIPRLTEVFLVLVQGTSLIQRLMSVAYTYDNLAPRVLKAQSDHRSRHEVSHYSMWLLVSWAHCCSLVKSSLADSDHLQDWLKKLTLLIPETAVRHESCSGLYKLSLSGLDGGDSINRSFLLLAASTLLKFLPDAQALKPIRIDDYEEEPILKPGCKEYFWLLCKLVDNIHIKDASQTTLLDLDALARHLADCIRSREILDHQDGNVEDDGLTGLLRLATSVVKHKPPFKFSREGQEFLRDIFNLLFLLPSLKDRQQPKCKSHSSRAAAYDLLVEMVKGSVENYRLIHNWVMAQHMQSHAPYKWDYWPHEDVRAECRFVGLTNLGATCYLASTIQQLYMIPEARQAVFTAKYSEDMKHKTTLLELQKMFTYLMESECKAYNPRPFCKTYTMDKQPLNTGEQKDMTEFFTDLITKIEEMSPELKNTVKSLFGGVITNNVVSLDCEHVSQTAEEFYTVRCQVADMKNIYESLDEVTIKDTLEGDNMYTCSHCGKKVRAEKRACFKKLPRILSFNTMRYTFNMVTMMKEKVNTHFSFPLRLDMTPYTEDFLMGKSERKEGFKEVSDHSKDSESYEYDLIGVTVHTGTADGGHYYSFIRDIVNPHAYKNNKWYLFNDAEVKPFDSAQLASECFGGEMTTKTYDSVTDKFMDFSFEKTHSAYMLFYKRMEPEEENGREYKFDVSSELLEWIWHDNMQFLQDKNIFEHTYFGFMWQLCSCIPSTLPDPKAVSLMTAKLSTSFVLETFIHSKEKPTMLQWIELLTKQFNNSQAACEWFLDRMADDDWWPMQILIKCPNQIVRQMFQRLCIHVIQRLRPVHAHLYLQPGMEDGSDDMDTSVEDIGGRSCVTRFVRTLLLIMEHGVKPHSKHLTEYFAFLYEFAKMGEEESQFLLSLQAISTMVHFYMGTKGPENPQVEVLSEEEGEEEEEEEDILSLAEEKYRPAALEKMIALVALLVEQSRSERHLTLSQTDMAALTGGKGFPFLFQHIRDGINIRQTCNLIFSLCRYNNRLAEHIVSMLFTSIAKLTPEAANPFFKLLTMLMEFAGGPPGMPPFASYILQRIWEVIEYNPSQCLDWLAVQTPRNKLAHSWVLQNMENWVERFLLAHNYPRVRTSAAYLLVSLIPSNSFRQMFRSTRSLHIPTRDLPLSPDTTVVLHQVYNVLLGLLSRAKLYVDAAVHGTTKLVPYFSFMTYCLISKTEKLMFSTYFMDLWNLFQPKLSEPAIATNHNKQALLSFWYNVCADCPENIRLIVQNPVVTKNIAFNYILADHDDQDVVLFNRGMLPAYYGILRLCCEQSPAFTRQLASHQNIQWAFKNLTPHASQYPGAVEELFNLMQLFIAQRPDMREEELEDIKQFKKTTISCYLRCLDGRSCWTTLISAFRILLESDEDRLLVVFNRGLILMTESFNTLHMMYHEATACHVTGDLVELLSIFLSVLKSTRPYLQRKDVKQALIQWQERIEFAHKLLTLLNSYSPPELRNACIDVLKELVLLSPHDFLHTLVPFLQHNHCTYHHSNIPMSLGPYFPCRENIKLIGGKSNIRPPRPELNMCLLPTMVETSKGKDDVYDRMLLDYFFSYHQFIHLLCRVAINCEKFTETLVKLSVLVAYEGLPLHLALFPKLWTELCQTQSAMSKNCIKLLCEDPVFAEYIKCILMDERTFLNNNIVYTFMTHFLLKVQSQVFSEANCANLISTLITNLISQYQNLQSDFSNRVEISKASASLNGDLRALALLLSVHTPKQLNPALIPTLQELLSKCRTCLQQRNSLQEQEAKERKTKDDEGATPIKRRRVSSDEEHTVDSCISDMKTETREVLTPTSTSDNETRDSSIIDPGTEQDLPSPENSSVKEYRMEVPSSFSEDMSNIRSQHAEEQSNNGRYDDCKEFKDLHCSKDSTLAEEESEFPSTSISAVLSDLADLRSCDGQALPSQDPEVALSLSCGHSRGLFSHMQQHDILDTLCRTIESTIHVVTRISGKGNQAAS
row,SMILES,log2 ratio of Biotin-Ahx-Ub-VS probe labelling
1,O=C(CCl)N1CCCCC12CCOCC2,-0.284 (inactive)
2,Cl.Cn1ncc2c1CCCC2NC(=O)CCl (centres undefined),-0.0828 (inactive)
3,COCC[C@@H](NC(=O)CCl)c1ccccc1,-0.0495 (inactive)
4,CN(C(=O)CCl)c1nc2ccccc2s1,-0.279 (inactive)
5,O=C(CCl)N1CCC(C(=O)N2CCCCCC2)CC1,-0.0554 (inactive)
6,O=C(CCl)N1CCOC2(CCC2)CC1,-0.139 (inactive)
7,O=C(CCl)NCCC1=CCCCC1,0.0934 (inactive)
8,O=C(CCl)N(C1CCCC1)C1CCS(=O)(=O)C1 (centres undefined),-0.0865 (inactive)
9,Cc1noc(N2CCN(C(=O)CCl)CC2)n1.Cl,0.028 (inactive)
10,COc1ccccc1C(C)NC(=O)CCl (centres undefined),-0.129 (inactive)
11,O=C(CCl)N(Cc1ccsc1)C1CC1,-0.211 (inactive)
12,O=C(CCl)N1CCC(S(=O)(=O)c2ccc(F)cc2)CC1,-0.128 (inactive)
13,Cc1nc(CN2CCN(C(=O)CCl)CC2)cs1,0.0453 (inactive)
14,O=C(CCl)N1CC2(CCOCC2)C1,-0.0656 (inactive)
